Measurements reported in PubChem BioAssay AID1159580 (chemical genetic matrix, 2015).
Among all 5,500 compounds or so, about 2,000 (36%) were called active. About 18% were inconclusive and are not listed. Cut-off read from the data, not from the text of the source: active = normalized growth mostly below about 0.91 (no sharp cut-off); inconclusive = no clear call, values can overlap the other calls; inactive = mostly above about 0.92. Some of the results follow.

Test: chemical genetic growth profiling, strain panel (AID 1159580);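 note: tested at 20 µM; growth read once vehicle control cultures reached saturation at 30 °C; 1 = growth at the plate median or of vehicle wells; lower values mean less growth of the strain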
Settings: S. cerevisiae deletion strains, growth OD

Measured: normalized growth

COc1ccc(OC)c(-c2ccn[nH]2)c1OCc1ccccc1
inactive: locus YAR019C, strain CDC15, stronger effect = lower value 0.995 | locus YBL105C, strain PKC1, stronger effect = lower value 0.998 | locus YBR135W, strain CKS1, stronger effect = lower value 0.994 | locus YBR136W, strain MEC1, stronger effect = lower value 0.987 | locus YBR160W, strain CDC28, stronger effect = lower value 0.994 | locus YDL017W, strain CDC7, stronger effect = lower value 0.997 | locus YDL028C, strain MPS1, stronger effect = lower value 0.974 | locus YDL101C, strain DUN1, stronger effect = lower value 0.979 | locus YDL108W, strain KIN28, stronger effect = lower value 0.987 | locus YDL132W, strain cdc53, stronger effect = lower value 0.987 | locus YDL214C, strain PRR2, stronger effect = lower value 0.893 | locus YDR052C, strain DBF4, stronger effect = lower value 0.989 | locus YDR054C, strain cdc34, stronger effect = lower value 0.985 | locus YDR226W, strain ADK1, stronger effect = lower value 0.998 | locus YDR477W, strain SNF1, stronger effect = lower value 0.905 | locus YER123W, strain YCK3, stronger effect = lower value 0.762 | locus YER133W, strain GLC7, stronger effect = lower value 0.886 | locus YFL009W, strain cdc4, stronger effect = lower value 0.998 | locus YFL029C, strain CAK1, stronger effect = lower value 0.995 | locus YFR003C, strain YPI1, stronger effect = lower value 0.993 | locus YFR019W, strain FAB1, stronger effect = lower value 0.832 | locus YFR028C, strain CDC14, stronger effect = lower value 0.993 | locus YGR040W, strain KSS1, stronger effect = lower value 0.874 | locus YGR052W, strain FMP48, stronger effect = lower value 0.948 | locus YGR092W, strain DBF2, stronger effect = lower value 0.864 | locus YHR030C, strain SLT2, stronger effect = lower value 0.986 | locus YHR079C, strain IRE1, stronger effect = lower value 0.999 | locus YHR082C, strain KSP1, stronger effect = lower value 0.974 | locus YHR205W, strain SCH9, stronger effect = lower value 0.97 | locus YIL147C, strain SLN1, stronger effect = lower value 0.97 | locus YJL095W, strain BCK1, stronger effect = lower value 0.953 | locus YJL128C, strain PBS2, stronger effect = lower value 0.981 | locus YJL157C, strain FAR1, stronger effect = lower value 0.887 | locus YJR016C, strain ILV3, stronger effect = lower value 1 | locus YJR066W, strain TOR1 (second series), stronger effect = lower value 0.808 | locus YJR066W, strain TOR1, stronger effect = lower value 0.96 | locus YKL048C, strain ELM1, stronger effect = lower value 0.948 | locus YKL067W, strain YNK1, stronger effect = lower value 0.907 | locus YKL101W, strain HSL1, stronger effect = lower value 0.926 | locus YKL193C, strain SDS22, stronger effect = lower value 0.989 | locus YKL203C, strain TOR2, stronger effect = lower value 0.953 | locus YLR113W, strain HOG1, stronger effect = lower value 1.01 | locus YLR133W, strain CKI1, stronger effect = lower value 0.924 | locus YLR403W, strain SFP1, stronger effect = lower value 0.883 | locus YML070W, strain DAK1, stronger effect = lower value 0.877 | locus YMR001C, strain CDC5, stronger effect = lower value 0.993 | locus YMR205C, strain PFK2 (second series), stronger effect = lower value 0.908 | locus YMR277W, strain FCP1, stronger effect = lower value 0.993 | locus YNL006W, strain LST8, stronger effect = lower value 0.985 | locus YNL020C, strain ARK1, stronger effect = lower value 0.903 | locus YNL161W, strain CBK1, stronger effect = lower value 0.995 | locus YNL183C, strain NPR1, stronger effect = lower value 0.969 | locus YNL207W, strain RIO2, stronger effect = lower value 0.997 | locus YNL222W, strain SSU72, stronger effect = lower value 1 | locus YNL307C, strain MCK1 (second series), stronger effect = lower value 0.922 | locus YOL078W, strain AVO1, stronger effect = lower value 0.994 | locus YOL136C, strain PFK27, stronger effect = lower value 0.908 | locus YOR061W, strain CKA2, stronger effect = lower value 0.871 | locus YOR119C, strain RIO1, stronger effect = lower value 0.936 | locus YOR231W, strain MKK1, stronger effect = lower value 0.992 | locus YOR329C, strain SCD5, stronger effect = lower value 0.999 | locus YPL031C, strain PHO85, stronger effect = lower value 0.87 | locus YPL153C, strain RAD53, stronger effect = lower value 0.869 | locus YPL204W, strain HRR25, stronger effect = lower value 0.892 | locus YPL209C, strain IPL1, stronger effect = lower value 0.994 | locus YPL256C, strain CLN2, stronger effect = lower value 1.02 | locus YPR025C, strain CCL1, stronger effect = lower value 0.994 | locus YPR106W, strain ISR1, stronger effect = lower value 1 | locus YPR111W, strain DBF20, stronger effect = lower value 0.999 | strain NNK1, stronger effect = lower value 0.994 | strain TSCII, stronger effect = lower value 0.992
